The text below walks through data of PubChem BioAssay (Tox21).

A number with no mark means an inactive call. Results filed as inconclusive are left out. Active and inactive are the calls of the source. Unless noted, the call rests on the fitted dose curve.

The nature of assay [1]: qHTS assay to identify small molecule agonists of the sonic hedgehog signaling (Shh) pathway (AID 1259368).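 Further: NIH/3T3-derived 3T3Gli1-Luc cells carrying a stable Gli1-driven firefly luciferase reporter; series mostly up to about 92 µM; nearly all actives have a fitted effect of over 15% in size.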 In outline:
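3T3Gli1-Luc (NIH/3T3 clone, stable Gli1-Luc); 4 hr pre-incubation, then cpd in DMSO 24 hr, 37 C/5% CO2; luciferase reagent 30 min RT; luminescence.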
A general note: In qHTS, concentration-response curves come from the screen itself.

Assay [2] in a line: qHTS assay to identify small molecule antagonists of the sonic hedgehog signaling (Shh) pathway (AID 1259369). Further: nearly all actives have a fitted effect of over 45% in size. In outline:
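3T3Gli1-Luc, conditioned-medium-stimulated, 24hr cpd, 37C/5% CO2; Gli1-driven firefly Luc luminescence after 30min RT with luciferase reagent. Cells plated 4hr before cpd.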

Assay [3] is described as follows: qHTS assay to identify small molecule antagonists of the estrogen receptor beta (ER-beta) signaling pathway - cell viability counter screen (AID 1259382; active means well fitted curve in the direction sought with a large enough effect in the repeat runs; an effect the other way counts as inactive or inconclusive; further: series mostly up to about 92 µM; nearly all actives have a fitted effect of over 55% in size). In outline: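 Cells: ER-beta-UAS-bla HEK293T, 2,000/well, 2% CS-FBS, 6 hr settle. Cpd + E2 (1nM final), 16 hr, 37C/5% CO2. Bla FRET substrate 2 hr RT, then CellTiter-Glo 30 min RT, luminescence.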
In assay [4] the target is Estrogen receptor (Homo sapiens) (UniProt P03372). Briefly: qHTS assay to identify small molecule agonists of the estrogen receptor alpha (ER-alpha) signaling pathway in the presence of an antagonist (AID 1259383). Further: top concentration of the series differs between compounds; nearly all actives have a fitted effect of over 15% in size. In outline:
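VM7Luc4E2, endog. ER-alpha + 4×ERE-luc; charcoal-stripped FBS, phenol red-free, 5 d; 24hr plating; +10.0nM ICI-182,780 (final); cpds 15 conc, 22hr, 37C/5% CO2; ONE-Glo luminescence.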

The nature of assay [5]: qHTS assay to identify small molecule agonists or antagonists of the thyroid stimulating hormone receptor (TSHR) signaling pathway - wild type cell line counter screen (AID 1259384). A digest of the protocol:
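Wild-type Hek293 cells, 800/well, 18 h at 37C, then compound with Ro20-1724 for 30 min RT. cAMP by HTRF (cAMP-d2/anti-cAMP cryptate), 1 h RT, fluorescence read. 15 concentrations, triplicates.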

Assay [6] deals with Thyrotropin receptor (Homo sapiens) (UniProt P16473). Description: qHTS assay to identify small molecule antagonists of the thyroid stimulating hormone receptor (TSHR) signaling pathway (AID 1259385). Further: nearly all actives have a fitted effect of over 20% in size. A digest of the protocol:
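TSHR-HEK293 cells (800/well) plated 18 h, then compounds with Ro20-1724 and TSH at 1.5 ng/mL final, 30 min at room temperature. cAMP quantified by HTRF (cAMP-d2/anti-cAMP-cryptate, 1 h); 15 concentrations in triplicate.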

Assay [7] can be described thus: qHTS assay to identify small molecule agonists of the estrogen receptor alpha (ER-alpha) signaling pathway in the presence of an antagonist - cell viability counter screen (AID 1259386; active means well fitted curve in the direction sought with a large enough effect in the repeat runs; an effect the other way counts as inactive or inconclusive;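 further: series mostly up to about 92 µM; cells exposed to compounds for 22 h at 37 °C before the viability read; nearly all actives have a fitted effect of over 30% in size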). In outline:
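VM7Luc4E2, stripped-serum pre-culture 5 d; 24hr plating; +ICI-182,780 10.0nM final; cpds 15 conc, 22hr, 37C/5% CO2; CellTiter-Fluor added at 21hr, fluorescence 1hr later.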

Assay [8] concerns the target Progesterone receptor (Homo sapiens) (UniProt P06401). Description: qHTS assay to identify small molecule agonists of the progesterone receptor (PR) signaling pathway (AID 1346784). Further: nearly all actives have a fitted effect of over 30% in size. Further: potency means the concentration at half of the fitted maximal effect. In outline: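 Compounds were tested for PR agonism in HEK 293T cells bearing a beta-lactamase gene under UAS control. Treatment lasted 16 hr at 37C; signal came from fluorescence of a FRET substrate.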

The target is the same in assay [9]. Description: qHTS assay to identify small molecule antagonists of the progesterone receptor (PR) signaling pathway (AID 1346795; active means well fitted inhibition curve with a large enough effect in the signal ratio in the repeat runs, not every such curve was filed as active; the % refers to the signal ratio). A digest of the protocol: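 In HEK293T cells bearing the PR-UAS-bla reporter, compound effects on promegestone-driven (1 nM) beta-lactamase expression are assessed after 16 hr using a fluorescent FRET substrate incubated 2 hr at room temperature.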

The nature of assay [10]: qHTS assay to identify small molecule antagonists of the progesterone receptor (PR) signaling pathway - cell viability counter screen (AID 1346798; active means well fitted curve in the direction sought with a large enough effect in the repeat runs; an effect the other way counts as inactive or inconclusive; further: series mostly up to about 92 µM; nearly all actives have a fitted effect of over 50% in size). In outline:
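Following a 4 hr attachment, PR-UAS-bla HEK293T cells in charcoal-stripped FBS medium were exposed to compounds with R5020 for 16 hr; CellTiter-Glo was added and luminescence read after 30 min at room temperature.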

Assay [11] in a line: qHTS assay to identify small molecule antagonists of the TGF-beta/Smad signaling pathway - cell viability counter screen (AID 1346824; active means well fitted curve in the direction sought with a large enough effect in the repeat runs; an effect the other way counts as inactive or inconclusive; further: nearly all actives have a fitted effect of over 50% in size). In outline:
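SBE-bla HEK 293T cells, incubated overnight, then compound plus 0.25 ng/mL TGF-beta1 (stock added) for 5 hr at 37 C. Viability was read in the same wells by CellTiter-Glo luminescence after 30 min at room temperature.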

Assay [12] can be described thus: qHTS assay to identify small molecule agonists of the TGF-beta/Smad signaling pathway (AID 1346859; active means well fitted activation curve with a large enough effect in the signal ratio in the repeat runs, not every such curve was filed as active; the % refers to the signal ratio; further: series mostly up to about 77 µM). A digest of the protocol:
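Each well held 4,000 SBE-bla HEK 293T cells incubated overnight before compound addition; 5 hr later the cleavable FRET substrate went on for 2 hr at room temperature, and fluorescence was read at two emissions.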

Assay [13] deals with Thyrotropin-releasing hormone receptor (Homo sapiens) (UniProt P34981). Briefly: qHTS assay to identify small molecule antagonists of the thyrotropin-releasing hormone receptor (TRHR) signaling pathway (AID 1346877; active means well fitted inhibition curve with a large enough effect in the repeat runs, not every such curve was filed as active; further: series mostly up to about 51 µM). A digest of the protocol: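 Intracellular calcium fluorescence, read kinetically every second over 3 min, reports TRH-evoked signalling in HEK293 cells carrying TRHR. Test compounds were added 5 min ahead of a 1 nM TRH challenge.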
Sequence of Thyrotropin-releasing hormone receptor (Homo sapiens) (P34981 whole entry, looked up): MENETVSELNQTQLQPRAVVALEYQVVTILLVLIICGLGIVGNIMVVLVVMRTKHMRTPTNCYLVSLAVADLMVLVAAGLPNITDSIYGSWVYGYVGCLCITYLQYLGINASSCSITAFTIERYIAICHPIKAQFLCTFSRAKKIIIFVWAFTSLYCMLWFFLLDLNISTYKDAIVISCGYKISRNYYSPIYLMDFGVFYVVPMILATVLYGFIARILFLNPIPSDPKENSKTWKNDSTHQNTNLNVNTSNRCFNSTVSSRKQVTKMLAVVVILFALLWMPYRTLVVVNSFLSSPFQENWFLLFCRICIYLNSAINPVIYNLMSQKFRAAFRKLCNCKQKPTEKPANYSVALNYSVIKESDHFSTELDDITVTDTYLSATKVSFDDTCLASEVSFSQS

Assay [14] in a line: qHTS assay to identify small molecule agonists of the androgen receptor (AR) signaling pathway in the presence of an antagonist - cell viability counter screen (AID 1259379; active means well fitted curve in the direction sought with a large enough effect in the repeat runs; an effect the other way counts as inactive or inconclusive;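 further: MDA-kb2 human breast cancer cells carrying an MMTV luciferase reporter; series mostly up to about 92 µM; nearly all actives have a fitted effect of over 25% in size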). A digest of the protocol: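 Cells: MDA-kb2 (MMTV-luc, AR and GR elements), 3,000/well, 5 hr settle. Added: nilutamide 3.0uM final, then compounds (15 conc.). Incubation: 16 hr, 37C, no CO2. Read-out: CellTiter-Fluor, 1 hr, fluorescence.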

Assay [15] can be described thus: qHTS assay to identify small molecule agonists of the estrogen receptor beta (ER-beta) signaling pathway - cell viability counter screen (AID 1259380; active means well fitted curve in the direction sought with a large enough effect in the repeat runs; an effect the other way counts as inactive or inconclusive; further: nearly all actives have a fitted effect of over 30% in size). In outline:
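HEK293T ER-beta-UAS-bla; 2% CS-FBS; 6 hr pre-plate, 16 hr cpd at 37C/5% CO2; LiveBLAzer read first, then CellTiter-Glo 30 min RT, luminescence.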

A short description of assay [16]: qHTS assay to identify small molecule agonists of the progesterone receptor (PR) signaling pathway - cell viability counter screen (AID 1346799). Further: nearly all actives have a fitted effect of over 45% in size. In outline: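 Here, 3,000 PR-UAS-bla HEK293T cells per well were treated with compounds for 16 hr after a 6 hr preincubation at 37C and 5% CO2; cell viability is the CellTiter-Glo luminescence signal.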
Assay [17] can be described thus: qHTS assay to identify small molecule agonists of the TGF-beta/Smad signaling pathway - cell viability counter screen (AID 1346829; active means well fitted curve in the direction sought with a large enough effect in the repeat runs; an effect the other way counts as inactive or inconclusive; further: top concentration of the series differs between compounds; nearly all actives have a fitted effect of over 45% in size). A digest of the protocol:
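Same-well cytotoxicity: CellTiter-Glo added after the 2 hr room-temperature beta-lactamase substrate step, luminescence measured 30 min later; cells had 5 hr of compound at 37 C.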

For assay [18], the target named is Estrogen receptor beta (Homo sapiens) (UniProt Q92731). Description: qHTS assay to identify small molecule agonists of the estrogen receptor beta (ER-beta) signaling pathway (AID 1259377; active means well fitted activation curve with a large enough effect in the signal ratio in the repeat runs, not every such curve was filed as active; the % refers to the signal ratio). In outline:
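Read-out: beta-lactamase FRET fluorescence. Cell line: ER-beta-UAS-bla HEK293T in 2% charcoal-stripped FBS. Exposure: 16 hr at 37C. Substrate step: 2 h at room temperature.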

The target is the same in assay [19]. Description: qHTS assay to identify small molecule antagonists of the estrogen receptor beta (ER-beta) signaling pathway (AID 1259378; active means well fitted inhibition curve with a large enough effect in the signal ratio in the repeat runs, not every such curve was filed as active; the % refers to the signal ratio). In outline: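 ER-beta-UAS-bla HEK293T cells in 2% charcoal-stripped FBS medium treated with compound plus 1nM final 17-beta-estradiol for 16 hr at 37C. Beta-lactamase reporter read by FRET substrate fluorescence after 2 hours at room temperature.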

Assay [20] has as its target Androgen receptor (Homo sapiens) (UniProt P10275). Briefly: qHTS assay to identify small molecule agonists of the androgen receptor (AR) signaling pathway in the presence of an antagonist (AID 1259381). Further: nearly all actives have a fitted effect of over 15% in size. In outline: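 MDA-kb2 cells, 3,000/well, rested 5hr at 37C/0% CO2 → nilutamide 3.0uM final or buffer → compounds, 15 conc. → 16hr at 37C → ONE-Glo, 30min RT → luminescence.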
On the % scale 0 is the no-effect control and ±100 the full control effect.

Sequence of Estrogen receptor (Homo sapiens) (P03372 whole entry, looked up): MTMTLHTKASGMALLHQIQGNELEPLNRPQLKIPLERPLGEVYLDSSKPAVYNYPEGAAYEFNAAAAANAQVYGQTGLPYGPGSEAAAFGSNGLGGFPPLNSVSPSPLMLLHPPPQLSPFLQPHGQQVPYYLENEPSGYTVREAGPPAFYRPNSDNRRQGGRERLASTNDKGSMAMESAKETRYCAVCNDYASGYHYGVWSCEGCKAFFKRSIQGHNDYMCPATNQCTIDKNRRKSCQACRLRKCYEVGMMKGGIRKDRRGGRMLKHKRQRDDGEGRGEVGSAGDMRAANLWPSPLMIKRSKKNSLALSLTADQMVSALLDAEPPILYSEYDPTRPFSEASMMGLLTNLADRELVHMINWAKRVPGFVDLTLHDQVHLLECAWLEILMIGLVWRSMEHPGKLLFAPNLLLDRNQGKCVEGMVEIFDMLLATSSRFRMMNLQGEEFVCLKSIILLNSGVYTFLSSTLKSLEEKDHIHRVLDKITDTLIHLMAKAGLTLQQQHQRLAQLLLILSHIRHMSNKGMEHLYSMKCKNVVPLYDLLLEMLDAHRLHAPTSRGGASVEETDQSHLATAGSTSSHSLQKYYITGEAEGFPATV
Sequence of Thyrotropin receptor (Homo sapiens) (P16473 whole entry, looked up): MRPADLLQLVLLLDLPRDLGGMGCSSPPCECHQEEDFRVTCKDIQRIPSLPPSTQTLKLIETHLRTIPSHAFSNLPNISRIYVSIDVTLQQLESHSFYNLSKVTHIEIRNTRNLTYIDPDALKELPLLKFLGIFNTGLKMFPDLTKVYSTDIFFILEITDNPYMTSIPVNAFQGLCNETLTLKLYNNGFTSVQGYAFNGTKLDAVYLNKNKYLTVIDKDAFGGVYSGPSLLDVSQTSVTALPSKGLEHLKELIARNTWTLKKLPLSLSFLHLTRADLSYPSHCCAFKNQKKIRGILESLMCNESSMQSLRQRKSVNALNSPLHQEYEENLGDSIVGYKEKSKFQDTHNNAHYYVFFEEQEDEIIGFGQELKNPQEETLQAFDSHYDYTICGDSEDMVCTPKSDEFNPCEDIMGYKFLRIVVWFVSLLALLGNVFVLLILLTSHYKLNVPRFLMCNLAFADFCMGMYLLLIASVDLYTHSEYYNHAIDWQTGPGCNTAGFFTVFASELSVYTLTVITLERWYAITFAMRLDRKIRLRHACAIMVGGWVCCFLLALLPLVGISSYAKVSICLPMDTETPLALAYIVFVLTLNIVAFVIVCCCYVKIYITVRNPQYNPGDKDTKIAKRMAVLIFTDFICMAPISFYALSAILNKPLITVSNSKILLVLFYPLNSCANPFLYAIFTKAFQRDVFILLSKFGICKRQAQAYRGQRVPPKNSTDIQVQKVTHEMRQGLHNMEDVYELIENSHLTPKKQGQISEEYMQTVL
Sequence of Estrogen receptor beta (Homo sapiens) (Q92731 whole entry, looked up): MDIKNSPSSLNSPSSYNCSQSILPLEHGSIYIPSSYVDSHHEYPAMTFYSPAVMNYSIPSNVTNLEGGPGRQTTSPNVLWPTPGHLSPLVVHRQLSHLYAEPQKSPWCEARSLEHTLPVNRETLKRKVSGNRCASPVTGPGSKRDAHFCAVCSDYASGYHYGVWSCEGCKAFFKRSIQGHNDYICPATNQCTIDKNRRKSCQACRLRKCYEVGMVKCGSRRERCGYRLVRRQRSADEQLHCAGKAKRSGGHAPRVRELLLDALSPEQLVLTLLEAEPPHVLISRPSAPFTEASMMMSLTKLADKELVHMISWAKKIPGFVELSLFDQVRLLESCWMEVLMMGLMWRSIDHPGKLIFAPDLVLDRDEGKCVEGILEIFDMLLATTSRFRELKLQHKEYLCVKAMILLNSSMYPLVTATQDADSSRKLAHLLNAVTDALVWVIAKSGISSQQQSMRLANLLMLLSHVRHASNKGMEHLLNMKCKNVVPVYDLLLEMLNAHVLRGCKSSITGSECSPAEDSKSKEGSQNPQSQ
Sequence of Progesterone receptor (Homo sapiens) (P06401 whole entry, looked up): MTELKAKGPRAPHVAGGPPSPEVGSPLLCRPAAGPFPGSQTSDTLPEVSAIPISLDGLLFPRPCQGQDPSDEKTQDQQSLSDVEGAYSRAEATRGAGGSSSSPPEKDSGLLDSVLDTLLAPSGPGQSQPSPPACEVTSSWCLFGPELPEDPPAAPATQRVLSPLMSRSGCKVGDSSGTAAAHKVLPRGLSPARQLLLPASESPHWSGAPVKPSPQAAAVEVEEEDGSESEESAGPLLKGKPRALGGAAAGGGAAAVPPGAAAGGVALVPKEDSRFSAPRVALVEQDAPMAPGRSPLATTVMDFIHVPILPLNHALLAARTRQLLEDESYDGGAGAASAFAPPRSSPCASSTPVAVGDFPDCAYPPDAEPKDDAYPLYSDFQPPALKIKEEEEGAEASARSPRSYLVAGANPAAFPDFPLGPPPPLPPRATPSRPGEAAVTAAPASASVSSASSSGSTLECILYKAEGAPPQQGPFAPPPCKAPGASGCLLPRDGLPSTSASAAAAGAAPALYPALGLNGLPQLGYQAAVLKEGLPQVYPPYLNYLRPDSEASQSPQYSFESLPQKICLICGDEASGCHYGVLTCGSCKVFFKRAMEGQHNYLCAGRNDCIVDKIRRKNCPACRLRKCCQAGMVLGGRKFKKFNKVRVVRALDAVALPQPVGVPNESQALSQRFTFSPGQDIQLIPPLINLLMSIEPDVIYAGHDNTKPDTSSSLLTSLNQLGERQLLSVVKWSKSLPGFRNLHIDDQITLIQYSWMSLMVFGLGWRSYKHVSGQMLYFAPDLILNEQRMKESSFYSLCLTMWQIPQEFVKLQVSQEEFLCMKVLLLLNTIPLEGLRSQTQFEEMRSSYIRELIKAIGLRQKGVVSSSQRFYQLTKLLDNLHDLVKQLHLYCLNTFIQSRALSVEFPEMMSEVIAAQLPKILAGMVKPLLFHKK
Sequence of Androgen receptor (Homo sapiens) (P10275 whole entry, looked up): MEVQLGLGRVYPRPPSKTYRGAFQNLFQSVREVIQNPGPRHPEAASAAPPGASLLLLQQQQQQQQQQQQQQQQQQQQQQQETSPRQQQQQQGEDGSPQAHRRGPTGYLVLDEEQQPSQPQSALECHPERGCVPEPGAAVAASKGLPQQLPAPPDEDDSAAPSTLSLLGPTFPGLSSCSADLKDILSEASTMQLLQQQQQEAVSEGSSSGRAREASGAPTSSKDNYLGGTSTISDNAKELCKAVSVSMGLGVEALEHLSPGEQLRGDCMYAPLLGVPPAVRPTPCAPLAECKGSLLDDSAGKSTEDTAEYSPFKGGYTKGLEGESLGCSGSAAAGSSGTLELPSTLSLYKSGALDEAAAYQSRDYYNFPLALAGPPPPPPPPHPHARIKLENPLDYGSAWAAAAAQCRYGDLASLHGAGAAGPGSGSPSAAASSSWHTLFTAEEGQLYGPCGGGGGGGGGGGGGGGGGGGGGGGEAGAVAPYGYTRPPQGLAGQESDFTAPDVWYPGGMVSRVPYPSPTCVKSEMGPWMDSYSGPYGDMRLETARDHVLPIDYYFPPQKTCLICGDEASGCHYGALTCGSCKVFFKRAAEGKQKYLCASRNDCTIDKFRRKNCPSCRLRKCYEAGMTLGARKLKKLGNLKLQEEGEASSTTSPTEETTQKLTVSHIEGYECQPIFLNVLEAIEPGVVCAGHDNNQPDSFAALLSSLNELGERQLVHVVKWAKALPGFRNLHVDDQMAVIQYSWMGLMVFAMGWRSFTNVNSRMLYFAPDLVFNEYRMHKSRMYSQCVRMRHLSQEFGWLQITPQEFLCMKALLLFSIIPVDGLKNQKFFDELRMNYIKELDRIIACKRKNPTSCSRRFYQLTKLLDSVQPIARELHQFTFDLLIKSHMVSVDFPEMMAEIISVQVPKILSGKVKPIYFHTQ

Turning to `COc1cc(NS(=O)(=O)c2ccc(N)cc2)nc(C)n1`, the Potency entry in assay [1], in assay [2], in [3], in [4], in assay [5] and in [6] was “inactive” in each case. Besides, the Potency result in [7], in assay [8], in [9], in assay [10] and in [12] was “inactive” in each case. The outcome in assay [11] and in [13] was inactive.
`COC(CC(C)CCCC(C)(C)O)OC` (centres undefined): the Potency result in assay [1], in assay [2], in [14], in assay [15], in [3] and in [5] was “inactive” throughout. The Potency result in [6], in assay [7], in assay [8], in [9], in assay [10] and in [16] was “inactive” throughout. Besides, the Potency entry in [17] and in [12] was “inactive” throughout. In addition, the result in assay [11] and in assay [13] was inactive.
Consider `O=NN(CCCl)C(=O)NCCCl`, for which the Potency result in [1], in assay [18], in assay [19], in assay [14], in assay [15] and in assay [20] was “inactive” throughout. Moreover, the Potency entry in [3], in [4], in [5], in [7], in assay [8] and in assay [9] was “inactive” throughout. Also, the Potency entry in assay [10], in [16], in assay [17] and in [12] was “inactive” throughout. In addition, the compound was called inactive in assay [11] and in [13].
Take `CCCCCCCCCCCCCOC(=O)CCSCCC(=O)OCCCCCCCCCCCCC`: in assay [1], the activity change is -0.0494% [at 18.9 µM, hits give high values]. Moreover, the activation is -0.464% [at 19 µM] in [18] and 1.33% [at 15.8 µM] in assay [12]. Besides, the results for the activity, negative = inhibition in assay [19] and in assay [13] were -0.0397% [at 19 µM] and 4.46% [at 10.5 µM], respectively. Moreover, the activity change, negative = cytotoxicity in [14] is -0.499% [at 19 µM]; in assay [15], 4.18% [at 19 µM]; in [3], 3.4% [at 19 µM]; in assay [7], -1.3% [at 19 µM]; in assay [10], -8.45% [at 18.9 µM]; in assay [16], 36.2% [at 19 µM]. In addition, in assay [17], the activity change, negative = cytotoxicity was -1.41% [at 15.8 µM]. The cAMP activity change in [5] was -3.33% [at 18.9 µM, hits give high values]. In addition, the activity change, negative = inhibition in assay [6] was -0.382% [at 19 µM]; in [9], 5.83% [at 18.9 µM]. The Potency in assay [8] was 644 nM (active).
With `CN=C(N)NC(=O)Nc1c(C)cccc1C`, the Potency result in assay [1], in assay [2], in assay [14], in assay [3], in assay [4] and in [5] was “inactive” each time. The Potency result in [6], in assay [7], in assay [8], in assay [9], in assay [10] and in [16] was “inactive” each time. Moreover, the Potency result in assay [17] and in [12] was “inactive” each time. Moreover, the compound was classed as inactive in [11].
Consider `BrC(Br)C(Br)Br`, for which the Potency entry in [1], in assay [2], in assay [14], in assay [20], in assay [3] and in assay [4] was “inactive” throughout. In addition, the Potency entry in assay [5], in assay [6], in [7], in assay [8], in [9] and in assay [10] was “inactive” throughout. The Potency result in [17] and in [12] was “inactive” each time. Besides, the outcome in assay [11] and in [13] was inactive.
For the compound `CC(C)CC(O)CC(C)C`, the Potency entry in assay [1], in assay [2], in assay [3], in assay [4], in assay [5] and in [6] was “inactive” each time. Further, the Potency entry in assay [7], in assay [8], in assay [9], in [10], in [16] and in assay [17] was “inactive” each time. Besides, the Potency result in [12] was “inactive”. Moreover, the call in assay [11] and in assay [13] was inactive.
